We go through four compounds from PubChem BioAssay (NCATS).

Results filed as inconclusive are left out. The source made the active and inactive calls. Unless noted, calls follow the shape of the dose curve; as a rule, active = well fitted curve in the direction sought with a large enough effect; inconclusive = small, poorly fitted or top-dose-only effect, or another doubt; inactive = no such curve, though single readings can be large; an effect the other way counts as inactive or inconclusive.

Assay [1] is described as follows: qHTS for Inhibitors of the Functional Ribonucleoprotein Complex (vRNP) of Lassa (LASV) Arenavirus: LASV Primary Screen - GLuc reporter signal (AID 1347082; calls by dose curve; tested in HEK293 reporter line; also: % is scaled to controls: 0 for no effect and ±100 for the full control effect; nearly all actives have a fitted effect of over 60% in size). A general note: qHTS replaces the single test concentration by a dilution series.
Assay [2] concerns the target Luciferin 4-monooxygenase (Photinus pyralis) (UniProt P08659). Briefly: Biochemical firefly luciferase enzyme assay for NPC (AID 624030).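 Also: purified P. pyralis luciferase at 10 nM with luciferin and ATP substrate; 0% = DMSO and -100% = full luciferase inhibition by PTC124 control; nearly all actives have a fitted effect of over 70% in size.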 The procedure, abridged: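 Counter-screen for direct inhibition of the luciferase enzyme by approved-drug library compounds, run at 10 nM enzyme in 50 mM Tris acetate (final). Luminescence was read within 5 min of enzyme-buffer addition and normalized to PTC124 versus DMSO (0%).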

A short description of assay [3]: qHTS Assay for Identifying Gametocytocidal Compounds (AID 743244).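 Also: % is scaled to controls: 0 for no effect and ±100 for the full control effect; actives lower the fluorescent signal which means gametocytes are killed.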 The note with it: P. falciparum 3D7 stage III-V gametocytes, alamarBlue, 72 h; max response: stronger effect = lower value. The procedure, abridged: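 3D7 gametocytes, stages III–V, 20,000/well; cpd 72 h, 37 °C/5% CO2; + alamarBlue 24 h; fluor. Ex 525/Em 598.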
A short description of assay [4]: P-glycoprotein substrates identified in KB-8-5-11 adenocarcinoma cell line, qHTS therapeutic library screen (AID 1346987). Also: % is scaled to controls: 0 for no effect and ±100 for the full control effect; nearly all actives have a fitted effect of over 65% in size. The procedure, abridged: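 KB-8-5-11: colchicine-selected sub-line of KB-3-1 over-expressing P-gp; assay medium lacked colchicine. 72 h drug exposure at 37 degree C, CellTiter-Glo.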
The nature of assay [5]: Primary qHTS for Huh7 cytotoxicity: counterscreen for inhibitors of MERS-S pseudotyped particle cell entry (AID 1479147; calls by dose curve; also: % is scaled to controls: 0 for no effect and ±100 for the full control effect). As to conditions: outcome: dose series up to 57.1 µM unless noted.
Assay [6] is described as follows: Primary qHTS for inhibitors of MERS-S pseudo-typed particle cell entry (AID 1479149; calls by dose curve; also: nearly all actives have a fitted effect of over 60% in size).
Assay [7] is described as follows: Primary qHTS for Vero E6 cytotoxicity: counterscreen for inhibitors of SARS-S pseudo-typed particle cell entry (AID 1479150; calls by dose curve; also: % is scaled to controls: 0 for no effect and ±100 for the full control effect). The note with it: outcome: dose series up to 57.1 µM unless noted.
Assay [8] in a line: Cytotoxicity counterscreen for inhibitors of SARS-CoV-2 cell entry (AID 1645845; calls by dose curve; also: % is scaled to controls: 0 for no effect and ±100 for the full control effect; nearly all actives have a fitted effect of over 50% in size). In outline:
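Expi293F/hACE2 cells seeded overnight; cpd pin-transferred in DMSO, 1 h preincubation, + media, 48 h 37 C 5% CO2; ATPLite 1step luminescence; normalized to cells and no cells.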

The nature of assay [9]: Primary qHTS to identify inhibitors of SARS-CoV-2 cell entry (AID 1645846; calls by dose curve; also: nearly all actives have a fitted effect of over 45% in size). As to conditions: activity change, negative = inhibition: at 57.1 µM (top of the series) unless noted. The procedure, abridged:
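Using luciferase-reporting pseudoviruses carrying Wuhan-Hu-1 spike, the screen tracks entry into stably ACE2-expressing cells over 48 hr. Activity is expressed relative to spike particles versus particles lacking any fusion protein.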

Assay [10] has as its target Phospholipid hydroperoxide glutathione peroxidase GPX4 (Homo sapiens) (UniProt P36969). Briefly: Primary qHTS Assay for Inhibitors of Recombinant Selenoprotein Glutathione Peroxidase 4 (GPX4) (AID 1845192). Also: nearly all actives have a fitted effect of over 65% in size. In outline:
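GR-coupled readout: 100 nM GR, 1 mM GSH, 0.5 mM NADPH; NADPH fluorescence (ex 340/em 450 nm) read at t=0 and after 15 min RT. GPX4 200 nM, preincubated 30 min with compound; substrate 0.5 mM CHP.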

Assay [11] relates to astro. Briefly: Drug repurposing screens with cells derived from glioblastoma tumor samples (AID 1345199). Also: % is scaled to controls: 0 for no effect and ±100 for the full control effect; nearly all actives have a fitted effect of over 40% in size. The note with it: viability, ATP luminescence, 48 h; series mostly up to 45.9 µM. The procedure, abridged: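 Four patient lines of CD133+ GBM neurospheres were screened at several concentrations; hits were retested in those lines plus three slower-growing GBM lines, using 48-hour treatment and ATP-based viability.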

Assay [12] has as its target Catechol O-methyltransferase (Homo sapiens) (UniProt P21964). Briefly: Confirmatory Screen for Target Class Profiling of Small Molecule Inhibitors of Methyltransferases (AID 1745852; calls by dose curve). The note with it: MTase-Glo luminescence, SAH detection, recombinant enzyme; measured here: COMT max response; stronger effect = lower value.
Assay [13] addresses Guanidinoacetate N-methyltransferase (Homo sapiens) (UniProt Q14353). The assay is described as above. As to conditions: activity change, negative = inhibition: at 57.3 µM (top of the series) unless noted.
Assay [14] concerns the target Nicotinamide N-methyltransferase (Homo sapiens) (UniProt P40261). The description is as above. The note with it: MTase-Glo luminescence, SAH detection, recombinant enzyme; measured here: NNMT max response; stronger effect = lower value.
In assay [15] the target is Phenylethanolamine N-methyltransferase (Homo sapiens) (UniProt P11086). The description is as above. The note with it: MTase-Glo luminescence, SAH detection, recombinant enzyme; measured here: PNMT max response; stronger effect = lower value.
Assay [16] concerns the target Glutathione peroxidase 1 (Homo sapiens) (UniProt P07203). The assay can be described thus: Primary qHTS Assay for Inhibitors of Recombinant Selenoprotein Glutathione Peroxidase 1 (GPX1) (AID 1845191). Also: nearly all actives have a fitted effect of over 65% in size. In outline:
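Recombinant GPX1 (10 nM final) was preincubated with compound for 30 min at room temperature, then reacted with 1 mM GSH, 0.5 mM CHP, 0.5 mM NADPH and 100 nM glutathione reductase; NADPH fluorescence (340/450 nm) was read at 0 and 15 min.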

In assay [17] the target is Alpha-galactosidase (Coffea arabica) (UniProt Q42656). The assay can be described thus: Counterscreen for Glucocerebrosidase Inhibitors: qHTS Assay for Coffee Bean alpha-Galactosidase at pH 4.5 (AID 957).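 Also: plate controls were enzyme alone for no effect and no enzyme for full effect.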 The procedure, abridged: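 Green coffee bean enzyme (2 nM final) was incubated with compounds (0.7 nM to 77 uM) and 4-methylumbelliferyl alpha-D-galactopyranoside (80 uM final) in 50 mM citric acid, 0.005% Tween-20, pH 4.5, 20 min at room temperature; AC50 from Hill fits.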

The target is the same in assay [18]. Briefly: Counterscreen for Glucocerebrosidase Inhibitors: qHTS Assay for Coffee Bean alpha-Galactosidase at pH 5.9 (AID 998).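 Also: plate controls were uninhibited enzyme for no effect and no-enzyme basal signal for full effect.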 In outline:
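Green coffee bean enzyme (2 nM final) was incubated with compounds (0.7 nM–77 uM) and 4-methylumbelliferyl alpha-D-galactopyranoside (80 uM) in citrate buffer pH 5.9, 20 min at room temperature. High-pH stop; fluorescence 365/440 nm; AC50 from Hill fits.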
Background: Counterscreens check selectivity or assay interference.

Assay [19] in a line: High Content Imaging Cell-Based qHTS for Inhibitors of the mTORC1 Signaling Pathway in MEF (Tsc2-/-, p53-/-) Cells (AID 2666).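 Also: percent of cells scored positive for phospho-rpS6 Ser235/236 immunostaining by imaging.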 The procedure, abridged: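 Read-out: % positive cells per well, with thresholds from highest- and lowest-signal wells, based on phospho-rpS6 (Ser235/236) intensity normalized to Hoechst nuclear stain. Cells: Tsc2-/-, p53-/- MEFs carrying empty vector; compound 24 hrs, 37 degree Celsius.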

Assay [20] in a line: Validation screen for inhibitors of Lassa infection (AID 463096; calls by dose curve; also: % is scaled to controls: 0 for no effect and ±100 for the full control effect).
The target in assay [21] is M-phase phosphoprotein 8 (Homo sapiens) (UniProt Q99549). Briefly: qHTS Validation Assay for Inhibitors for MPP8 Chromodomain Interactions with Methylated Histone Tails (AID 488949).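 Also: 50 nM MPP8 with 50 nM peptide preformed then compounds added for 30 min; AlphaScreen signal from MPP8 chromodomain bound to biotinylated H3K9me3 peptide; top concentration of the series differs between compounds; % is scaled to controls: 0 for no effect and ±100 for the full control effect; nearly all actives have a fitted effect of over 55% in size.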 The procedure, abridged:
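Chemiluminescent proximity assay: histidine-tag capture via nickel acceptor beads, biotin peptide via streptavidin donor beads. Protein and peptide each at 50 nM, pH 7.4, with 30 min incubations at room temperature for complex formation, compound exposure and bead binding.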

Assay [22] can be described thus: Inducers of the Endoplasmic Reticulum Stress Response (ERSR) in human glioma: Validation (AID 504836). Also: 0% is about no effect. In outline:
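Stably transfected U87-MG human glioma cells carrying a GRP78-based luminescent sensor were seeded at 1000 cells/well, pin-dosed with compounds and incubated 16 h. Luciferase reagent was then added, and end-point luminescence was read after 10 min at room temperature.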

Assay [23] deals with Ubiquitin carboxyl-terminal hydrolase 1 (Homo sapiens) (UniProt O94782). The assay can be described thus: Inhibitors of USP1/UAF1: Pilot qHTS (AID 504865).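 Also: rhodamine fluorescence freed from ubiquitin-rhodamine substrate followed over time; top concentration of the series differs between compounds; % is scaled to controls: 0 for no effect and ±100 for the full control effect; nearly all actives have a fitted effect of over 35% in size.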 The procedure, abridged: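 Enzyme-free wells gave the negative control, while test wells held 1nM USP1/UAF1 preincubated with compound for 15 min at room temperature. Ub-Rho at 150nM final started the reaction, and fluorescence at 480/540 nm was recorded kinetically.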

Assay [24] can be described thus: HTS Assay for Allosteric Antagonists of the Human D2 Dopamine Receptor: Hit Validation in HTRF (AID 624455).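 Also: stable D1 dopamine receptor cell line scored for blocking the D1 response; % is scaled to controls: 0 for no effect and ±100 for the full control effect.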 In outline: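 Hits were examined in an HTRF assay using cells stably expressing the D1 dopamine receptor, scoring inhibition of the D1-mediated response. The preceding primary screen tracked calcium flux after an EC80 dopamine addition in force-coupled, inducible Hek293 Trex D2 cells.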
On the technique in general: Time-resolved FRET reads energy transfer from a long-lived donor to a nearby acceptor.

The target of assay [25] is Arylsulfatase A (Homo sapiens) (UniProt P15289). Briefly: qHTS screen for enhancers of Arylsulfatase A (ASA1): LOPAC Validation Assay (AID 720538). The procedure, abridged: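 Cell-based enhancement test: residual ASA activity in SV40-transformed I179S patient fibroblasts is measured by pNCS turnover (0.5mM final, 14h, room temperature) following 48h compound incubation; higher fluorescence indicates activation.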

Assay [26] deals with Parathyroid hormone/parathyroid hormone-related peptide receptor (Homo sapiens) (UniProt Q03431). Briefly: qHTS for PTHR1 Agonists: Optimization Screen against the NCGC LOPAC library (AID 1347079).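 Also: GloSensor cAMP luminescence in HEK-293 GP2 cells expressing human PTHR1 with IBMX; 0% is about no effect.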 In outline: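 Compounds were tested across a qHTS titration. PTHR1-expressing GP2 cells report cAMP rises via GloSensor luminescence after 1 hr compound exposure at 37C with IBMX present.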

Assay [27] in a line: qHTS for Inhibitors of the Functional Ribonucleoprotein Complex (vRNP) of Lassa (LASV) Arenavirus: Viability assay - alamar blue signal for LASV Primary Screen (AID 1347083; calls by dose curve; tested in HEK293 reporter line; also: % is scaled to controls: 0 for no effect and ±100 for the full control effect; nearly all actives have a fitted effect of over 80% in size).
Assay [28] is described as follows: qHTS for Inhibitors of the Functional Ribonucleoprotein Complex (vRNP) of Lymphocytic Choriomeningitis Arenaviruses (LCMV): Viability assay - alamar blue signal for LCMV Primary Screen (AID 1347085; calls by dose curve; tested in HEK293 reporter line; also: % is scaled to controls: 0 for no effect and ±100 for the full control effect; nearly all actives have a fitted effect of over 80% in size).
Assay [29] addresses Nucleoprotein (Lymphocytic choriomeningitis virus (strain Armstrong)) (UniProt P09992). Briefly: qHTS for Inhibitors of the Functional Ribonucleoprotein Complex (vRNP) of Lymphocytic Choriomeningitis Arenaviruses (LCMV): LCMV Primary Screen - GLuc reporter signal (AID 1347086; calls by dose curve; also: % is scaled to controls: 0 for no effect and ±100 for the full control effect; nearly all actives have a fitted effect of over 70% in size).

Alpha-galactosidase (Coffea arabica), sequence (Q42656 whole entry, looked up): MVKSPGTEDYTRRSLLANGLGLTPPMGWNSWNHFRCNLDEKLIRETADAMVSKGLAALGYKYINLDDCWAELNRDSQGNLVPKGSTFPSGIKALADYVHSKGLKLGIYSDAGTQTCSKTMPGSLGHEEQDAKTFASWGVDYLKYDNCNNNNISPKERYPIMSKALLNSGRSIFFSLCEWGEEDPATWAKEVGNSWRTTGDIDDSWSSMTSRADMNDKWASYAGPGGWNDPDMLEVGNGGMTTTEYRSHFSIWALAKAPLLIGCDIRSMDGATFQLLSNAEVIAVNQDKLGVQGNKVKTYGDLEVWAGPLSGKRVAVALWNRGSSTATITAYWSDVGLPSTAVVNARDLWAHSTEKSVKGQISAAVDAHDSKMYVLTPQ
Ubiquitin carboxyl-terminal hydrolase 1 (Homo sapiens), sequence (O94782 whole entry, looked up): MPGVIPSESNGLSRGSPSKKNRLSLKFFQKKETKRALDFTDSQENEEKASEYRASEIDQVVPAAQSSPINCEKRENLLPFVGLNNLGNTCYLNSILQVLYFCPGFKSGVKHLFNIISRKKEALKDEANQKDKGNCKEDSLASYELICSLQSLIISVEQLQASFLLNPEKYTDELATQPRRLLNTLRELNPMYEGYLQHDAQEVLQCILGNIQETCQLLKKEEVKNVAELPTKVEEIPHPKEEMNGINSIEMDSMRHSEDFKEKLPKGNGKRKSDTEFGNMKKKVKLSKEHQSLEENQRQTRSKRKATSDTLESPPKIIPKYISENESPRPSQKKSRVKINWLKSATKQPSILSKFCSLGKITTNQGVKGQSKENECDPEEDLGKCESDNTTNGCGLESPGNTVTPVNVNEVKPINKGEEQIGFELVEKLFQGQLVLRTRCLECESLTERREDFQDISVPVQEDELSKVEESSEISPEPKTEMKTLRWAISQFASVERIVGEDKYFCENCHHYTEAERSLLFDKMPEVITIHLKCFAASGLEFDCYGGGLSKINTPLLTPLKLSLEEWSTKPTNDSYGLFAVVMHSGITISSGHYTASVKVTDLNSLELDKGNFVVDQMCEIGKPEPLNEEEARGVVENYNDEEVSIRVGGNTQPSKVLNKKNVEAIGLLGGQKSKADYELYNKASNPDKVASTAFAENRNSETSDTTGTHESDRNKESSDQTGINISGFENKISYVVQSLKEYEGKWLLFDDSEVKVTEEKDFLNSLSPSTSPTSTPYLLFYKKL
Parathyroid hormone/parathyroid hormone-related peptide receptor (Homo sapiens), sequence (Q03431 whole entry, looked up): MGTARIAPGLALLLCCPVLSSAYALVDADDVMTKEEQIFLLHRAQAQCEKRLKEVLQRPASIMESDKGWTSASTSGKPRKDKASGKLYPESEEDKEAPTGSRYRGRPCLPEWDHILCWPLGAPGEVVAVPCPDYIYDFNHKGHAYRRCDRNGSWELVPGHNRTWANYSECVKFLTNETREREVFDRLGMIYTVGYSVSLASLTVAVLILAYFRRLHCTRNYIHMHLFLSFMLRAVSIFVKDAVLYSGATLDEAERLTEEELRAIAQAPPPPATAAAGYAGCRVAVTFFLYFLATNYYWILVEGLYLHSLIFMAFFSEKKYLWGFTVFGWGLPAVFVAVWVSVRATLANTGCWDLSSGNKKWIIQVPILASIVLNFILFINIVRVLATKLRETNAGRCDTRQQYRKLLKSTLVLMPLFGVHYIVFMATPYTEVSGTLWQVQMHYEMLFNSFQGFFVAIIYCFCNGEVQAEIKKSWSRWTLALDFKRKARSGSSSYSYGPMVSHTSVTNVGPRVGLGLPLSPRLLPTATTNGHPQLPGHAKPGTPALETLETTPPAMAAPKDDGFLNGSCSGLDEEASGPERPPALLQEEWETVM
Arylsulfatase A (Homo sapiens), sequence (P15289 whole entry, looked up): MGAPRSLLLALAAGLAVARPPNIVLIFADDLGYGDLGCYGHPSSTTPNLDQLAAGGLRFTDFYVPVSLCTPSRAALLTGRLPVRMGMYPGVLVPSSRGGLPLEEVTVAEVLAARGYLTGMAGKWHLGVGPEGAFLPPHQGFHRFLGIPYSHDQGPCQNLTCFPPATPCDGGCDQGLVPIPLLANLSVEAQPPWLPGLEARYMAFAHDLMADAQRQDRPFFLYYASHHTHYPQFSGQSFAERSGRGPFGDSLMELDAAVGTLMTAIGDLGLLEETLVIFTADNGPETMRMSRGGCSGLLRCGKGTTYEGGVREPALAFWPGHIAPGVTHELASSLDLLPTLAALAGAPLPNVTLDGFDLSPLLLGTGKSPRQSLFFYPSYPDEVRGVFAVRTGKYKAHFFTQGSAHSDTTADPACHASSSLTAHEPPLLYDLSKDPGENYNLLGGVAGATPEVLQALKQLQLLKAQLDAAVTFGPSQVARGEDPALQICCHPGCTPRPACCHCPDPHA
Catechol O-methyltransferase (Homo sapiens), sequence (P21964 whole entry, looked up): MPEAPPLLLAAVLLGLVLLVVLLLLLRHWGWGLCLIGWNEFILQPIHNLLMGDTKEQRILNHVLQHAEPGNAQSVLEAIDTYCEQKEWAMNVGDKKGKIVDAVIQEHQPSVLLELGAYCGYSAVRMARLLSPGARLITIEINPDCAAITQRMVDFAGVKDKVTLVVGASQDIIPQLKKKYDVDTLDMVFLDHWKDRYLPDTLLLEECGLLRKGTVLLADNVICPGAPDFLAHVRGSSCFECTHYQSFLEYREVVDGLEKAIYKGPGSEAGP
Nucleoprotein (Lymphocytic choriomeningitis virus (strain Armstrong)), sequence (P09992 whole entry, looked up): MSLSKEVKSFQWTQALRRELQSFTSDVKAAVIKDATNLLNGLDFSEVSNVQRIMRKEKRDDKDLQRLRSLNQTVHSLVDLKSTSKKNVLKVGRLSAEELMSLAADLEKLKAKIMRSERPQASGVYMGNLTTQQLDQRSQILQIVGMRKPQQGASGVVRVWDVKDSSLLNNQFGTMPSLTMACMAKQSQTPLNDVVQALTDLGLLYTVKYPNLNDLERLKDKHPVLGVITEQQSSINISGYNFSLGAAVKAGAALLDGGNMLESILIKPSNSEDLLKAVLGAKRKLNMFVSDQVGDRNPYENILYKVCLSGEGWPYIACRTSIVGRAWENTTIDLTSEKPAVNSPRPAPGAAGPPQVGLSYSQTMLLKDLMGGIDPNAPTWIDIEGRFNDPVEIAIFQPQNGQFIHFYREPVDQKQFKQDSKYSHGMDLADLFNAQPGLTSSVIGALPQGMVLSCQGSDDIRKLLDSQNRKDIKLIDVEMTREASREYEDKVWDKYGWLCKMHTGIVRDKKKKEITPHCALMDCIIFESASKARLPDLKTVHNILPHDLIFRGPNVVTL
M-phase phosphoprotein 8 (Homo sapiens), sequence (Q99549 whole entry, looked up): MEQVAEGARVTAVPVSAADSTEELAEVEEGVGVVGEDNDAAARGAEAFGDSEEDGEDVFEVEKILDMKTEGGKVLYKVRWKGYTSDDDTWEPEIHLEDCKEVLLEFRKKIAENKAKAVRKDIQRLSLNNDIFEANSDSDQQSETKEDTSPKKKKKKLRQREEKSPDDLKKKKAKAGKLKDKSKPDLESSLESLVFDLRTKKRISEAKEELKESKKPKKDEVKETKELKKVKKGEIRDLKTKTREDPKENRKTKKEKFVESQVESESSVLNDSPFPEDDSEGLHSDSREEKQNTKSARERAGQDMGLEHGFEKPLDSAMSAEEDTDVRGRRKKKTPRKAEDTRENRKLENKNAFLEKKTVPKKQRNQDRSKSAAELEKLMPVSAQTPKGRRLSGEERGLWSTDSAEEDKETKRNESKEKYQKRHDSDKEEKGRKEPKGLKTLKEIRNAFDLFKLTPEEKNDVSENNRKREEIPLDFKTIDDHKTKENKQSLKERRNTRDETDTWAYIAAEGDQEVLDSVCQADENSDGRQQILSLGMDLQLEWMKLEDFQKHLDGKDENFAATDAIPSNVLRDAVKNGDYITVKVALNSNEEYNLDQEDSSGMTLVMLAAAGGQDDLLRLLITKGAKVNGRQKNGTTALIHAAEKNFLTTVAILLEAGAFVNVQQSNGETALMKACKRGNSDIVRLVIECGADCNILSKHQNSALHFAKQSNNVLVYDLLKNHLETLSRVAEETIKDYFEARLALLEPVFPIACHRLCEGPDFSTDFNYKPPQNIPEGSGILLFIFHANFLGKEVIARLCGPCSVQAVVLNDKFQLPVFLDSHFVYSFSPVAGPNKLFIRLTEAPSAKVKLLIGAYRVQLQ
Luciferin 4-monooxygenase (Photinus pyralis), sequence (P08659 whole entry, looked up): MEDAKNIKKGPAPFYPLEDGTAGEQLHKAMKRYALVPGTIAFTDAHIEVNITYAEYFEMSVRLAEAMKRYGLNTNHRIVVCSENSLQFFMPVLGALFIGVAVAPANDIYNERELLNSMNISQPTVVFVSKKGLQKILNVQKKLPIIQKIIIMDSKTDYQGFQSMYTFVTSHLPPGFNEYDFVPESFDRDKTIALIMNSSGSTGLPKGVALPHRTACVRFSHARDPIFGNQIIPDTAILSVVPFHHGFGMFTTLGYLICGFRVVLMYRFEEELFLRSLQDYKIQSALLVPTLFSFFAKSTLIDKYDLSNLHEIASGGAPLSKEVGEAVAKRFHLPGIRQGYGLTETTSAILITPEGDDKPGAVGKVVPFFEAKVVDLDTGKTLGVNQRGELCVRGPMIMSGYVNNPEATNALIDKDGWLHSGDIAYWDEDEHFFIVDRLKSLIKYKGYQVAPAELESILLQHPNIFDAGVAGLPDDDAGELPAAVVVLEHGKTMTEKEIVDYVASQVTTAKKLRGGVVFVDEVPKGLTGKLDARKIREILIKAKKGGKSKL
Nicotinamide N-methyltransferase (Homo sapiens), sequence (P40261 whole entry, looked up): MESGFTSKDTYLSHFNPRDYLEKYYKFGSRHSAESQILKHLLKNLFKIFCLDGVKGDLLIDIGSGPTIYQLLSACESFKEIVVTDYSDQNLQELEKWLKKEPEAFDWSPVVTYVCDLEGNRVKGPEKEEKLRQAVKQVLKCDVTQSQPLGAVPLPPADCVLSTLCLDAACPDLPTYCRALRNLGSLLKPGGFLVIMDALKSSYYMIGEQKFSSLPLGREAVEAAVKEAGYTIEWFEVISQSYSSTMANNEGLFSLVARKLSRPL
Glutathione peroxidase 1 (Homo sapiens), sequence (P07203 whole entry, looked up): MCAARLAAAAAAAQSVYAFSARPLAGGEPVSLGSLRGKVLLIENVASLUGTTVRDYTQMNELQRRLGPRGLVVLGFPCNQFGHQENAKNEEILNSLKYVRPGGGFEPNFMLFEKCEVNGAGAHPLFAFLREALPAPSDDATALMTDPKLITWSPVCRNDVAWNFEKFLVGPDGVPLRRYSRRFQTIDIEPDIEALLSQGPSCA

`C=C1C(C)C2C(Cc3ccccc3)NC(=O)C23C(OC(C)=O)C=CC(C)(O)CC(C)CC=CC3C1O` (configuration not stated): in [1], the Potency result is “inactive”.

Take `CCOC(=O)C1(c2ccccc2)CCCN(C)CC1` (configuration not stated): the Potency result in assay [2], in [4], in [6], in assay [8], in assay [10] and in [11] was “inactive” in each case. Also, in assay [3], the max response is 9.62% (inactive). For the same compound, the outcome in assay [5] and in assay [7] was “inactive” throughout. Moreover, the activity change, negative = inhibition in [9] is -23.2%.

On to `O=C1NC(=O)c2c1c1c3ccccc3[nH]c1c1[nH]c3ccccc3c21`, for which the Potency result in assay [4], in assay [1], in assay [13] and in assay [16] was “inactive” in each case. The activity is -2.49% in assay [12], -2.73% in assay [14] and -3.39% in [15].

Consider `C1CCc2nnnn2CC1`, for which the outcome in assay [17], in [18], in assay [22], in assay [24] and in assay [26] was “inactive” throughout. The Potency entry in assay [19], in assay [20], in [21], in assay [23], in assay [25] and in [1] was “inactive” in each case. Moreover, the Potency entry in assay [27], in assay [28] and in assay [29] was “inactive” in each case.
